Results filed as inconclusive are left out. Calls of active or inactive are those of the source. Calls come from the whole dose curve; as a rule, active = well fitted inhibition curve with a large enough effect; inconclusive = small, poorly fitted or top-dose-only effect; inactive = flat fitted curve, though single readings scatter.
% is set by controls: 0 for no effect and ±100 for the full control effect.

For this assay, the target named is Calcium and integrin-binding protein 1 (Homo sapiens) (UniProt Q99828). Kind of assay: Primary qHTS for Identification of Calcium Integrin Binding Protein 1 (CIB1) Competitor (AID 1508620). Note: top concentration of the series differs between compounds. The note with it: CIB1-GST / FITC-alphaIIb peptide fluorescence polarization; series mostly up to 114 µM; activity change, negative = inhibition: at the top concentration. In outline: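 Fluorescence polarization competition: GST-tagged CIB1 (1 uM final) preincubated with compound 15 min at room temperature, then FITC-labelled alphaIIb peptide (100 nM final) added. After 15 min at room temperature, polarization read at Ex 480/Em 540.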
Chain of Calcium and integrin-binding protein 1 (Homo sapiens) (Q99828 whole entry, looked up): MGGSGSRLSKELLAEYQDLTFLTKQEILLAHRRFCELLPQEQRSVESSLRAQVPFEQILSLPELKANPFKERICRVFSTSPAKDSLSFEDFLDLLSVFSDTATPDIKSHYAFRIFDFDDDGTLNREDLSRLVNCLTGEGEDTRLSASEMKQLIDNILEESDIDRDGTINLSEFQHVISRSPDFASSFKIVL
On the technique in general: In qHTS, concentration-response curves come from the screen itself.
On to `COc1ccc2cc(-c3cc(-c4cc(Cl)cc(Cl)c4)nn3C(C)c3ccc(C(=O)NCCC(=O)O)cc3)ccc2c1` (centres undefined), for which the “activity change, negative = inhibition” value was 4.36% (inactive).
Turning to `Cc1ccnc(NC(=O)C(C)c2cccc(C(=O)c3ccccc3)c2)c1` (centres undefined), the “activity change, negative = inhibition” value was 3.38% (inactive).
Take `Cc1nc2cc(C(=O)NCc3ccccn3)nn2c(C)c1Cc1cccc(Cl)c1`: the “activity change, negative = inhibition” value was -2.57% (inactive).
Regarding `O=C(O)c1cccc(-c2ccc(-c3cn(C(=O)N4CCCCC4Cc4ccccc4)nn3)cc2)c1` (centres undefined), the “activity change, negative = inhibition” value is -9.42% (inactive).
Regarding `CC(C)(C)c1ccc(NC(=O)N2CCN(c3ncccc3Cl)CC2)cc1`, the “activity change, negative = inhibition” value was 3.66% (inactive).
The figure for `O=C(NCc1nc2ccccc2c(=O)n1-c1ccc(F)cc1)Nc1ccc(Cl)c(C(F)(F)F)c1` is -3.59% (inactive); for `O=C(Nc1cccc([N+](=O)[O-])c1)c1cccc(S(=O)(=O)N2CCCCCC2)c1` it is -2.76% (inactive).
For the compound `Cc1cc(C)c2c(c1)C(N(Cc1cc(C(F)(F)F)cc(C(F)(F)F)c1)c1nnn(C)n1)CCCN2CC1CCC(C(=O)O)CC1` (centres undefined), the “activity change, negative = inhibition” value is 2.61% (inactive).
On to `CCCn1cc2c(nc(NC(=O)Nc3ccc(OC)cc3)n3nc(-c4ccco4)nc23)n1`, for which the “activity change, negative = inhibition” value was -14% (inactive).
Take `O=C(Nc1ccc(N2C(=O)[C@@H]3[C@H](C2=O)[C@@H]2C=C[C@H]3C2)c(Cl)c1)c1ccccn1`: the “activity change, negative = inhibition” value was 3.64% (inactive).
For `COc1ccc(C#Cc2ccc(C(=O)N3CCC[C@@H](CO)C3)cc2)cc1` the value was 1.81% (inactive); for `CN(C)c1ccnc2sc3c(=O)n(N4CCCCCC4)cnc3c12`, -3.42% (inactive).
The figure for `OC1CCC(Nc2nc(-c3ccccc3)nc3[nH]ccc23)CC1` (centres undefined) is -3.59% (inactive).
Turning to `CC(C)(O)c1ccc2c(c1)ncn2-c1cccc(-c2ccccc2C#N)c1`, the “activity change, negative = inhibition” value is -1.66% (inactive).
For `COc1ccc2nccc(C(=O)CC[C@@H]3CCN(CC#Cc4cc(F)cc(F)c4F)C[C@@H]3C(=O)O)c2c1`, the “activity change, negative = inhibition” value is -5.01% (inactive).
Take `CNC(=O)COC(=O)N1CCC(CCc2ccc(Cl)cc2)CC1`: the “activity change, negative = inhibition” value was -3.28% (inactive).
With `COc1cc(C(=O)NCC2(N(C)C)CCCC2)cc(OC)c1OCc1ccccc1`, the “activity change, negative = inhibition” value was 3.83% (inactive).
With `CN1CCN(C2=Nc3ccccc3Nc3ccc(Cl)cc32)CC1`, the “activity change, negative = inhibition” value is -6.89% (inactive).
For `CCCOc1ccc(S(=O)(=O)N2CCN(CCO)CC2)cc1-c1nc2c(CCC)cn(CC)c2c(=O)[nH]1` the value was 4.28% (inactive).
For the compound `COc1cc(N2CCOCC2)ccc1NC(=O)c1csc(-c2cccnc2)n1`, the “activity change, negative = inhibition” value was -6.54% (inactive).
The figure for `COc1c(F)cccc1C(=O)N1C[C@@H](C)CC[C@H]1CNc1ccc(Br)cn1` is 2.43% (inactive); for `COc1ccccc1OCCN1CC(COc2cccc3[nH]c4ccccc4c23)OCC1=O` (centres undefined) it is -5.72% (inactive).
As for `Cc1ccc(-c2cn3c4c(sc3n2)CCCC4)cc1`, the “activity change, negative = inhibition” value is 5.63% (inactive).
On to `O=C1COc2nccc(-c3ccccc3F)c2CN1Cc1cc(C(F)(F)F)cc(C(F)(F)F)c1`, for which the “activity change, negative = inhibition” value was 1.74% (inactive).
Consider `CC1=C(C(=O)Nc2cc(Cl)ccc2Cl)C(c2ccco2)C2=C(CCCC2=O)N1` (centres undefined), for which the “activity change, negative = inhibition” value is 1.52% (inactive).
Turning to `Cn1c(CO)c(-c2ccccc2)c2cc([N+](=O)[O-])ccc21`, the “activity change, negative = inhibition” value is -5.94% (inactive).
Consider `O=C(Nc1ccccc1)N1CCN(c2nc(-c3ccccc3)ns2)CC1`, for which the “activity change, negative = inhibition” value was 1.87% (inactive).
The figure for `O=C(NCc1ccccc1-c1ccccc1C(=O)NCCc1ccccn1)OCc1ccccc1` is 1.74% (inactive).
Turning to `COC(=O)c1sccc1S(=O)(=O)Nc1ccc(Nc2ccccc2)cc1OC`, the “activity change, negative = inhibition” value was -1.87% (inactive).
`O=C(Nc1ccccc1C(=O)Nc1ccc(CCO)cc1)c1ccc([N+](=O)[O-])cc1`: the “activity change, negative = inhibition” value is -0.0606% (inactive).
For `Cc1cc(-c2nc(-c3ccc(OC(F)(F)F)cc3)no2)nn1Cc1ccnc(N2CCN(C3CC3)CC2)c1` the value was 2.08% (inactive).
For `COc1ccc2cc3c(NC(=O)c4ccco4)nn(C)c3nc2c1` the value was -6.47% (inactive); for `C[C@@H](O[C@H]1OCCN(Cc2nn(P(=O)(O)O)c(=O)[nH]2)[C@H]1c1ccc(F)cc1)c1cc(C(F)(F)F)cc(C(F)(F)F)c1`, -0.816% [at 57.7 µM] (inactive).
With `O=C(O)c1cc(N(Cc2ccc(C3CCCCC3)cc2)C(=O)c2ccc(Oc3ccccc3)cc2)ccc1O`, the “activity change, negative = inhibition” value was -2.04% (inactive).
For `O=C(Nc1ccn(Cc2ccc(O)cc2C(F)(F)F)n1)c1c(F)cccc1F` the value was 5.17% (inactive); for `COc1ccc(N(C(=O)Nc2c(C)cccc2C)c2cc(Nc3ccc(N4CCN(C)CC4)cc3)ncn2)c(OC)c1`, 0.51% (inactive); for `c1ccc(-c2cnn3cc(-c4ccc(OCCN5CCOCC5)cc4)cnc23)cc1`, 2.93% (inactive).
For `Cc1ccc(N2CCN(S(=O)(=O)N3CCCCC3)CC2)c(C)c1`, the “activity change, negative = inhibition” value was 3% (inactive).
Consider `NS(=O)(=O)c1ccc(N2N=C(c3ccccc3)CC2c2ccccc2)cc1` (centres undefined), for which the “activity change, negative = inhibition” value is -2.35% (inactive).

The record behind these values is PubChem BioAssay (NCATS).
